The values below come from PubChem BioAssay AID1443 (Sanford-Burnham Center for Chemical Genomics, 2008).

In all, about 220,000 compounds went through this assay and about 880 (0.4%) were called active.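 The calls were made as follows: active = cell killing above 50% in the first pass at 4 µM, then a duplicate retest at 5 µM averaging 50% or more; inactive = the rest.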 The full list was thinned out, with actives kept by preference.

This assay is described as follows: compounds killing PPC-1 cancer cells with TRAIL present, primary screen, TRAIL potentiator project, ATPLite luminescence, uHTS (AID 1443).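 Also: plate controls were cells with TRAIL plus DMSO for no effect and medium-only wells lacking cells for full effect.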 The following applies: PPC-1 cells + TRAIL, ATPLite viability luminescence, hits give high values; at 4 µM unless noted. A general note: Cellular ATP, detected with luciferase, serves as a proxy for viable cell number.
Take `O=C1CC(=O)N(Cc2ccccc2)C(=O)N1CCCCCCN1C(=O)CC(=O)N(Cc2ccccc2)C1=O`: the cell killing (% activity) was 12.3% (inactive). As for `CN1CCN(c2cc(N3CCNCC3)ccc2[N+](=O)[O-])CC1`, the figure is 3.5% (inactive); as for `COc1cccc(-c2nc3ccc(N4CCN(C)CC4)cc3[nH]2)c1`, 85.4% [at 5 µM] (active). The result for `Cc1nc2ccc(N3CCN(C)CC3)cc2nc1C` reads -0.5% (inactive). As for `COc1ccc(C2N3CC(C)(C)CN23)cc1` (stereo not given), the figure is 15.2% (inactive).
